PAFAH2 inh – inhibitors of human PAFAH2; Q99487; AID 492956; recombinant PAFAH2, FP-rhodamine activity probe, fluorescence polarization; 340,000 compounds, 0.99% hits; inhibition, % at 3.39 µM;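 active = inhibition above the mean over all tested compounds plus 3 SD, cut at about 30% in these data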;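 also: inhibitors block probe labeling of enzyme so polarization drops; 0% = enzyme with DMSO and 100% = wells lacking PAFAH2 protein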
PP5 inh – PP5 (human) phosphatase inhibition. inhibition, % at 6.7 µM. AID 1987. purified PP5c, OMFP substrate fluorescence. 320,000 compounds, 0.18% hits;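 active = inhibition above the campaign's mean inhibition across all tested compounds plus 3 SD, cut at about 9.5% in these data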;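 also: 0% = DMSO only and 100% = 100 µM cantharidin control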
pPAFAH FP inh – pPAFAH (human) enzyme inhibition | inhibition, % at 3.39 µM | AID 463082 | 330,000 compounds, 1.5% hits | recombinant pPAFAH, FP-rhodamine probe fluorescence polarization;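 active = inhibition above the mean inhibition across the screen plus 3 SD, cut at about 25% in these data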;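 also: inhibitors block binding of the rhodamine activity-based probe so polarization drops; 0% = enzyme with DMSO and 100% = wells lacking pPAFAH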
Target sequence (Q13093 whole entry, looked up): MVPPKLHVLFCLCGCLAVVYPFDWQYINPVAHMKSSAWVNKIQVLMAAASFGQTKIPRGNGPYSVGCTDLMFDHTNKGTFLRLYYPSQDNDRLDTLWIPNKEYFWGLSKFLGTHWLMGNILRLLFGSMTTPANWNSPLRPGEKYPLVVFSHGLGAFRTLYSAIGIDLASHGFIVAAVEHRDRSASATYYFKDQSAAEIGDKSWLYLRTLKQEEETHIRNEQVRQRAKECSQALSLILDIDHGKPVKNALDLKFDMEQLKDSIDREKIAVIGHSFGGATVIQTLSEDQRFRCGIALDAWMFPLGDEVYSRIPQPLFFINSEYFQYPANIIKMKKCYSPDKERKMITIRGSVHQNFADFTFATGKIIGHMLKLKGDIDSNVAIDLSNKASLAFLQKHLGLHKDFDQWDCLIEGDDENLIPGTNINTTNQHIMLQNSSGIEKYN
PAFAH1B3 FP inh – blocks human PAF acetylhydrolase 1B catalytic subunit 3; Q15102; recombinant PAFAH1B3, FP-rhodamine probe, fluorescence polarization; inhibition, % at 3.39 µM; 340,000 compounds, 0.28% hits;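 active = inhibition above the screen-wide average of all tested compounds plus 3 SD, cut at about 25% in these data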;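 also: 0% = enzyme with DMSO only and 100% = wells lacking PAFAH1B3 protein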
PAFAH1B2 FP inh – blocks human PAF acetylhydrolase 1b catalytic subunit 2; P68402; recombinant PAFAH1B2, FP-rhodamine activity probe, fluorescence polarization; inhibition, % at 3.39 µM; 340,000 compounds, 1.2% hits; AID 492953;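 active = inhibition above the mean of all tested compounds plus 3 SD, cut at about 24% in these data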;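 also: 0% = enzyme with DMSO and 100% = wells lacking PAFAH1B2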
Target sequence (P68402 whole entry, looked up): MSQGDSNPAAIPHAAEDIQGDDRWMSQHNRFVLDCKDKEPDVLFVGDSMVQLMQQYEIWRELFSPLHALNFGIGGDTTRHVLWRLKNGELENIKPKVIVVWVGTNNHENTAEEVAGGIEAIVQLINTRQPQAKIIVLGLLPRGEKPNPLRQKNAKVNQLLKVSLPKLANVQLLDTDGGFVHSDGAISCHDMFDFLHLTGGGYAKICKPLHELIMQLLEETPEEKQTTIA
PP1 inh – counter-screen for PP5 inhibitors: inhibitors of human PP1-alpha; P62136; purified PP1alpha, OMFP fluorescence; inhibition, % at 6.7 µM; 320,000 compounds, 0.9% hits;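 active = inhibition above the mean inhibition of all tested compounds plus 3 SD, computed separately for each screening campaign, cut at about 15% in these data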
PAFAH2 confirm – confirmation of human PAFAH2 inhibitors. shares compounds with PAFAH2 inh. recombinant PAFAH2, FP-rhodamine activity probe, fluorescence polarization. inhibition, % at 3.39 µM. 2,300 compounds, 65% hits. AID 493030;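 active = mean inhibition over three repeats above a set limit taken from the earlier primary screen, cut at about 30% in these data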;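 also: inhibitor blocks binding of rhodamine activity probe so polarization falls; 0% = enzyme with DMSO and 100% = wells lacking PAFAH2 protein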
Numbers without * were called inactive; . = not tested or not shown. Sampled rows, rich in hits. Any-hit rate of the full collection: about 3.4%.

SMILES | PAFAH2 inh | PP5 inh | pPAFAH FP inh | PAFAH1B3 FP inh | PAFAH1B2 FP inh | PP1 inh | PAFAH2 confirm
Fc1cccc(Nc2nc(-c3ccncc3)nc3ccccc23)c1 | -8 | 2 | -2 | 9 | 6 | 8 | .
Cc1ccc(-n2ncc(C(=O)N3CCc4ccccc4C3)c2NC(=O)c2ccco2)cc1C | 35* | 3 | 7 | -5 | 10 | -3 | 7
CC1CCCCC1NC(=O)COC(=O)c1ccc2c(c1)NC(=O)CS2 (stereo not drawn) | 86* | . | -2 | -1 | 5 | . | 77*
COc1cc(/C=C/C(=O)OCC(=O)NCc2ccco2)ccc1O | 66* | -1 | 6 | 4 | 4 | -1 | 46*
Cc1ccc(NC(=O)COC(=O)/C=C/c2ccc(Br)o2)cc1S(=O)(=O)N(C)C | 64* | 0 | 2 | -1 | -3 | -1 | 59*
Cc1ccn(C(=O)c2ccc(NC(=O)C3CC3)cc2)n1 | 63* | 2 | 0 | 3 | -1 | -3 | 53*
Cc1ccc(S(=O)(=O)NCCSc2nnnn2-c2ccccc2)cc1 | 0 | 2 | 6 | 8 | 1 | 2 | .
CCOc1ccc2ccccc2c1/C=N/NC(=O)c1cc(C)[nH]n1 | 49* | 0 | 1 | -4 | 1 | 1 | 15
O=C(COC(=O)/C=C/c1ccc(F)cc1)NC1CCCC1 | 79* | . | . | 3 | 3 | . | 86*
COc1cc(/C=C/C(=O)OCC(=O)N2CC3(C)CC2CC(C)(C)C3)ccc1O (stereo not drawn) | 42* | 3 | 5 | -6 | 12 | -3 | 20
Cc1ccc(NC(=O)COC(=O)c2ccco2)cc1S(=O)(=O)N1CCOCC1 | 66* | . | -6 | -3 | 2 | . | 60*
CCOCCCN(C(=O)CCC(=O)Nc1cc(C)on1)C(C(=O)NC(C)(C)CC)c1cccc(OC)c1OC (stereo not drawn) | -5 | 1 | 3 | 5 | 3 | -5 | .
Cc1nc2oc3c(NCC4CCCO4)ncnc3c2c2c1COC(C)(C)C2 (stereo not drawn) | 6 | 4 | 4 | 12 | 2 | 3 | .
COc1ccc(Cl)cc1NS(=O)(=O)c1ccc2c(c1)NC(=O)CCS2 | 14 | 0 | -1 | 3 | 2 | -6 | .
CC(=O)NC(c1cccs1)c1cc(F)c2cccnc2c1O (stereo not drawn) | 6 | 0 | 4 | 14 | 1 | -6 | .
CCOC(=O)c1c(-c2ccccc2)oc2ccc(OCC(=O)NNC(=O)CCCC(=O)O)cc12 | 41* | . | . | 23 | 17 | . | 3
CCc1cccc(OCC(=O)Nc2ccc(C)c(S(=O)(=O)N3CCCCCC3)c2)c1 | -16 | 2 | -6 | -10 | -4 | 5 | .
COc1ccc(CCNc2nc(-c3sc(C)nc3C)cs2)cc1OC | -2 | -1 | 2 | 0 | 6 | -1 | .
COc1ccccc1NC(=O)CSc1n[nH]c(-c2cccnc2)n1 | 9 | 4 | -5 | 9 | 3 | -7 | .
N/C(CC1CC1(Cl)Cl)=N\OC(=O)c1ccccc1 (stereo not drawn) | 83* | 0 | 3 | -4 | 7 | 0 | 78*
O=C(NC(=S)NNC(=O)c1ccccc1O)c1cccc([N+](=O)[O-])c1 | 42* | -1 | 17 | 19 | 10 | 1 | 27
COc1cccc(NC(=O)COC(=O)c2cc(S(=O)(=O)N3CCOCC3)ccc2C)c1 | 35* | 0 | 3 | 6 | 1 | -5 | 21
CC(C)=CC(=O)OCC(=O)Nc1ccc(F)cc1Cl | 47* | 0 | 7 | 8 | 0 | -1 | 41*
CCCCNc1c(-c2ccc(OC)c(SC3CCCCC3)c2)nc2ccc(C)cn12 | 8 | . | 10 | -4 | 1 | . | .
CCN(Cc1ccccc1)CC(O)COc1ccccc1 (stereo not drawn) | -4 | 1 | -6 | 2 | 1 | 3 | .
SMILES | PAFAH2 inh | PP5 inh | pPAFAH FP inh | PAFAH1B3 FP inh | PAFAH1B2 FP inh | PP1 inh | PAFAH2 confirm
O=C(N/N=C/c1coc2ccccc2c1=O)c1cc(Br)c(O)c(Br)c1 | 71* | . | . | 4 | 5 | . | 55*
CC1CCCCC1NC(=O)COC(=O)c1ccc2c(c1Cl)C(=O)c1ccccc1C2=O (stereo not drawn) | 54* | -1 | 20 | 5 | 0 | 1 | 55*
COC(=O)c1ccccc1NC(=O)CN1C(=O)NC2(CCCCCCC2)C1=O | 85* | 1 | -4 | 0 | 3 | 1 | 6
O=C(COC(=O)c1ccc2c(c1)OCCO2)Nc1ccc(F)cc1F | 77* | . | 14 | 6 | 6 | . | 62*
Cc1ccc(C(=O)OCC(=O)Nc2ccc(N(C)C)cc2)cc1NC(=O)c1ccco1 | 41* | 0 | 1 | 3 | -2 | 0 | 35*
CC1CCCCC1NC(=O)COC(=O)c1ccc2ncsc2c1 (stereo not drawn) | 84* | 2 | -3 | 11 | 7 | 2 | 78*
Cn1cccc1C(=O)NC(=O)COC(=O)c1ccc(O)cc1 | 52* | 2 | -2 | 2 | 0 | 0 | 45*
COc1cccc(-c2nc3ccc(O)cc3c(=O)o2)c1 | 72* | 1 | -4 | 0 | 5 | 2 | 52*
O=C(COC(=O)c1ccc(CSc2ccc(Cl)cc2)cc1)Nc1ccccc1 | 34* | 3 | 15 | 3 | 8 | 3 | 16
Cc1ccccc1NC(=O)Cc1nc(-c2c[nH]c(C(=O)N3CCCC3)c2)cs1 | 40* | -1 | 23 | -1 | 3 | 1 | 13
O=c1c(O)c(-c2ccccc2)oc2cc(O)cc(O)c12 | 13 | . | 7 | 23 | 12 | . | .
COc1cc(/C=N/NC(=O)c2ccncc2)cc(OC)c1OC | 0 | 1 | 2 | 7 | -2 | -1 | .
CN(C)c1nc(Oc2ccc(C(=O)OCC(=O)Nc3ccccc3)cc2)nc(N(C)C)n1 | 90* | 4 | 23 | 0 | 1 | 2 | 76*
COCc1c(C(=O)Nc2ccc(Cl)cc2F)oc2ccccc12 | -11 | 2 | 0 | 7 | -7 | 2 | .
C[C@@H]1NC(=O)c2cc([N+](=O)[O-])cc(I)c2OCC[C@@H](C(N)=O)NC(=O)[C@H](CCCCN)NC1=O | -4 | 2 | 7 | 6 | 1 | 2 | .
O=C(NCc1ccccc1Cl)/C(=C\c1cccnc1)NC(=O)c1ccccc1 | 0 | -2 | 2 | 4 | 4 | -1 | .
COc1ccccc1CNC(=O)COC(=O)c1ccc(NC(N)=O)cc1 | 56* | -2 | 0 | -3 | 2 | -5 | 52*
C=CCSC1=N/C(=C\c2ccc(C(=O)O)cc2)C(=O)S1 | 10 | 0 | -3 | 4 | 1 | -1 | .
Cc1nc(NC(=O)COC(=O)/C=C/c2ccco2)c(Cl)cc1Cl | 35* | 1 | 13 | 3 | 0 | -3 | 18
COc1ccc(OC)c(/C=C/C(=O)OCC(=O)NCc2cccs2)c1 | 46* | 1 | -2 | 9 | 3 | -1 | 50*
CCOC(=O)/C=C/[C@H]1CC2(CCO1)SCCCS2 | 10 | -2 | 1 | 10 | 9 | -3 | .
O=C(CO/N=C/c1ccc(OC(F)F)cc1)NC1CCCCC1 | -2 | 2 | 0 | 6 | 1 | -2 | .

Compound activity as filed in PubChem.
